# Reference: the supplement of paper PMC12669032
# Values joined by “and” are separate entries in the source; they are usually repeats but may differ in a detail not shown here. Equal values may be shown once.
# Tested on: Coprococcus comes
# Test: growth AUC relative to DMSO control (median of replicates) (fraction); higher = more growth (less inhibition), active = hit call of the paper
# Conditions: 20 µM; 24 h;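 active = AUC reduced over 20% with Padj below 0.05 in at least 2 of 3 replicates; inactive = otherwise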
# How it was run: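 Gut bacteria were grown singly in mGAM at 37 °C without oxygen, from OD600 0.05, alongside 20 µM compound in 1% DMSO, and OD600 was read each hour for 24 h. Area under the growth curve was normalised to the median of solvent-only wells per plate, or to row and column medians on the industrial chemical plate. The minimum OD was set to 0 beforehand, and the reported value is the median of three biological replicates grown on separate days.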
row,SMILES,growth AUC
1,CCCCOC(=O)[C@@H](C)Oc1ccc(Oc2ccc(C#N)cc2F)cc1,1.01 (inactive)
2,Clc1cc(Cl)c(Cl)c(Cl)c1,0.984 (inactive)
3,CN(C)C(=O)Nc1cccc(C(F)(F)F)c1,0.965 (inactive)
4,CN(C)C(=O)Nc1cccc(OC(=O)NC(C)(C)C)c1,0.974 (inactive)
5,CCOP(=O)(NC(C)C)Oc1ccc(SC)c(C)c1 (centres undefined),0.974 (inactive)
6,ClCC(Br)CBr (centres undefined),1 (inactive)
7,O=[N+]([O-])c1c(Cl)c(Cl)cc(Cl)c1Cl,1.01 (inactive)
8,CCS(=O)c1c(C#N)nn(-c2c(Cl)cc(C(F)(F)F)cc2Cl)c1N (centres undefined),0.99 (inactive)
9,CNC(=O)Oc1cccc2c1OC(C)(C)C2O (centres undefined),1.05 (inactive)
10,CCOP(=O)(SC(C)CC)N1CCSC1=O (centres undefined),1 (inactive)
11,CCOP(=O)(OCC)ON1C(=O)c2cccc3cccc(c23)C1=O,0.971 (inactive)
12,O=C(O)C(F)(F)C(F)(F)C(F)(F)C(F)(F)C(F)(F)C(F)(F)F,1 (inactive)
13,O=S1OC[C@@H]2[C@H](CO1)[C@]1(Cl)C(Cl)=C(Cl)[C@@]2(Cl)C1(Cl)Cl (some centres undefined),0.959 (inactive) and 0.955 (inactive)
14,O=C(O)c1ccccc1C(=O)Nc1cccc2ccccc12,0.971 (inactive)
15,CCCCN(CCCC)SN(C)C(=O)Oc1cccc2c1OC(C)(C)C2,1.09 (inactive)
16,C[n+]1ccc(-c2cc[n+](C)cc2)cc1.O.[Cl-].[Cl-],0.98 (inactive)
17,CCC(C)(CC)c1cc(NC(=O)c2c(OC)cccc2OC)on1,1.03 (inactive)
18,CNC(=O)Oc1cc(C)c(SC)c(C)c1,1.01 (inactive)
19,COC(=O)C(C)(Cl)Cl,0.987 (inactive)
20,Cc1cc(Cl)ccc1N=CN(C)C,1.01 (inactive)
21,Nc1cc(Cl)cc(Cl)c1,1.01 (inactive)
22,CCCCCCCCCc1ccc(O)cc1,0.989 (inactive)
23,COc1c(Cl)ccc(Cl)c1Cl,0.973 (inactive)
24,CC(C)(C)c1cc([N+](=O)[O-])cc([N+](=O)[O-])c1O,0.859 (inactive)
